Test results: the supplement of paper PMC3334620
Whole data set: some 33,000 sequences, median “E-score (-0.5 to 0.5)” near -0.021, cut for the highest 2% near 0.32. The entries come from a sample that favours the highest values as a whole.

biological target: T1, Zap1 (UniProt P47043); test: PBM E-score (8-mer binding enrichment) (E-score (-0.5 to 0.5)); higher = stronger / more preferred TF binding; details: protein concentration: 200 nM; construct: GST-full length
T1 sequence: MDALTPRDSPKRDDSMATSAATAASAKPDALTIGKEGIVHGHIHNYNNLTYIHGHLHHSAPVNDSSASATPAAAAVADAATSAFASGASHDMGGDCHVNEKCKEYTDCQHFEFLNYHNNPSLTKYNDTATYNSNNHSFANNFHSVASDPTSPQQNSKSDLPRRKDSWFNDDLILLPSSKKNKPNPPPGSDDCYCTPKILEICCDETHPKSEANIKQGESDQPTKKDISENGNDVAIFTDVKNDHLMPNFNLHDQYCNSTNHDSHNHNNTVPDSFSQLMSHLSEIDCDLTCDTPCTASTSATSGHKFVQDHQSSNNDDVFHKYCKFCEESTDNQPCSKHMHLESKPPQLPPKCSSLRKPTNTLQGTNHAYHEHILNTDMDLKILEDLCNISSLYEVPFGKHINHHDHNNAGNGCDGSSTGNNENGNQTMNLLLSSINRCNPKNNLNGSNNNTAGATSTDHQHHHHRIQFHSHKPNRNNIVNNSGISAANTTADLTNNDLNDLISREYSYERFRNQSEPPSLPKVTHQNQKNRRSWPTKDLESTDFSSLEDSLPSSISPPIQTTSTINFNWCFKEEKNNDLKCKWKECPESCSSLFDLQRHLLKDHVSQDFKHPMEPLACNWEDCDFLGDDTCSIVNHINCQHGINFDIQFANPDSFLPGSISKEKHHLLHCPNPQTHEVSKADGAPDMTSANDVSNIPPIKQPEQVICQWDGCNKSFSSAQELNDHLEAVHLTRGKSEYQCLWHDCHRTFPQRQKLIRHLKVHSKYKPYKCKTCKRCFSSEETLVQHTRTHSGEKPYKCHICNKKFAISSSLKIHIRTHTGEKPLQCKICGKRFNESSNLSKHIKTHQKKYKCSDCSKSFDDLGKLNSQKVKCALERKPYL
Protocol: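 Universal 'all 10-mer' protein binding microarrays (Agilent AMADID 015681) probed with GST-tagged S. cerevisiae TFs (full-length or DBD) made by in vitro transcription/translation (PURExpress), about 100-200 nM. Bound TF was detected with fluorescent anti-GST. Each ungapped 8-mer (which stands for itself and its reverse complement) is scored by the PBM enrichment score (E-score), a modified Wilcoxon-Mann-Whitney statistic from -0.5 to +0.5, computed with the Universal PBM Analysis Suite. Scale: above 0.35 generally sequence-specific binding.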

Sequence	PBM E-score
GAACCGGA	0.0894
TAACCGCA	0.426
AACCACCA	0.273
AGGTTACA	0.453
AGAGGGTC	0.213
CGACTGGA	-0.193
CGTGGTAA	0.0908
CCAGGGGG	-0.095
AGGGTGAA	0.0968
AGGTGCAA	0.0924
AAGACTTA	-0.0811
ACCTTTCA	0.257
ACTGGTTA	0.405
CCGGTACA	0.149
CGGTATAA	0.0772
ATGGGGTC	0.284
GGGGTTAC	0.464
CGTTGGCC	-0.138
CGATAACA	0.131
GGTTGTGA	0.374
CCTTTCTA	0.121
AACCCAAC	0.282
ACCCGTAC	0.0183
ACCTTATA	0.339
GCTAATCC	-0.0663

Sequence	PBM E-score
CACCCTAC	0.328
ACATTCTC	-0.0126
TCATGCGA	-0.00209
ACCTTTAA	0.383
CCGGGCGC	-0.315
AATAACCC	0.466
GACCCGGA	0.118
ATAACCAT	0.457
ACCCCAAA	0.337
AAGGTCCT	0.123
CTGAATGA	0.0581
AAAACCGA	0.0886
ATCTCGTA	-0.0363
AAGTTCAG	-0.0476
CAATAACA	0.0373
AACCGGGG	-0.00821
GAATAACC	0.438
ATATAACA	0.176
ACCTAGGC	-0.26
CACTTTAC	0.0657
GCAATGCC	-0.104
ACGCTTGA	0.0154
GTGCCCTA	-0.314
AGTGTGAA	-0.13
ACACTTCT	-0.0698

Sequence	PBM E-score
AGCACCCT	0.317
AAAAAGGT	0.403
ACAACCCC	0.321
GGGGTGAA	0.0494
ACCTTAGG	0.216
GTGACCAC	0.344
AGCCTGAG	-0.0458
AAGGGGGT	-0.271
AGGGGCAG	-0.186
CGGTGACC	0.327
CGGACCCA	0.195
TAAAGGGA	0.145
CAGGGTGA	0.313
CTTTAACC	0.405
GATTCTTA	0.177
CCGGTTAA	0.261
CTCTTGCA	-0.161
AAGGTTGA	0.149
GCCCTAAC	0.111
GAGGTTCC	0.223
CGCAACCC	0.379
CATTCTAG	-0.0521
AGGGTAAC	0.405
CAAAAACC	0.302
CAACCGTA	0.0143

Sequence	PBM E-score
TAACCACA	0.417
AGCCTTTA	0.132
CGAGGGGC	0.0476
AAGCCTGC	-0.182
GTTACAAC	0.291
GTGCTGAA	-0.117
GTCCCTTA	0.0953
AACTAAGG	0.017
CTAACCTC	0.305
ACCGTAAT	0.0558
AACCTTAA	0.352
ACCAAGGG	0.178
AGTTGTTA	0.161
CCTATAGC	-0.0148
CTAACCAA	0.262
CTCCTTTC	-0.0488
CACAACCA	0.343
AGGACATG	-0.0235
CATCTCTC	-0.0882
AGGCTTTG	-0.027
ACAAACCG	0.027
GACTTGCA	-0.0829
AGGGAGAG	-0.0798
AAGGTCTC	0.162
AAAGGTAC	0.426

Sequence	PBM E-score
CGAGCGTA	-0.102
GACCCTGA	0.304
TCCTACCA	-0.13
AGCTTAAA	0.0882
CAAGGTTA	0.466
GACAGTAA	0.0265
GGTCATTA	0.321
TGTGAGAA	-0.0687
ACAGGGTA	0.366
ACCACTAC	0.182
GGCCTCTA	0.0229
ACGGTACG	0.0714
GACGGGTA	0.0159
GTCCTTTA	0.132
CCTCTGAA	-0.072
ACCCCTAC	0.293
GTTACCAA	0.362
ACTAACCA	0.282
GACAACCA	0.252
AGACCCTG	0.253
ATACGGCA	0.0784
AAACCCTC	0.175
ATAGTTGG	-0.0799
GCCCTCCA	-0.0877
AAGCGTTA	-0.0244

Sequence	PBM E-score
ACAAGGGG	-0.128
CCCCTAAG	0.158
CTCCATGC	-0.229
AGGACCCT	0.226
ATTGCCTG	-0.0833
GTGTAACA	0.0444
CACCCACA	0.168
AGGTTAGG	0.348
GGTTGTAA	0.278
CCAATGCA	-0.0366
AAACCACG	-0.0205
CACCAGGA	0.0532
CCTCTTGA	0.148
CATAGATC	-0.0935
CGTGGTCA	0.195
ATGAGGTG	0.0386
TCTCTTCA	-0.139
CCGGCGCC	-0.114
GTTGAAGA	-0.0696
CGCGTCGC	-0.204
CAAGGGTA	0.398
AGTGGCTC	-0.175
GAAGCATC	-0.258
ATTTCTGG	0.0521
AGAGGGTA	0.29

Sequence	PBM E-score
AAGGTCCC	0.152
AGCTGTAG	-0.0501
GCGTCCCC	-0.249
GACCCTCA	0.189
CCCTTGAG	0.33
ACCGTAAG	0.101
GGTGTCAC	0.0261
GATACTCA	-0.029
ACGTCACC	0.0378
CCGAAGCA	-0.176
ACACCCCA	0.0819
TGTGAACA	-0.0338
CTTAACCA	0.376
AGGGTTTA	0.315
ACATACGA	0.0717
CCCATCTA	-0.0762
CAAGGGTG	0.262
CGGGACAA	-0.0695
CCACAGGG	0.1
CCCGGTTA	0.25
TACCAAAA	0.161
CCTCGAGC	0.0178
AACCCCCA	-0.0716
ACCTCGTG	0.348
